In PubChem BioAssay AID588848 (Broad Institute, 2011):
Potency and affinity values are given separately. Records with an inconclusive call do not appear. Unmarked numbers belong to inactive results.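 How the source made its calls: active means fitted half-maximal inhibiting dose no more than ten times the top valid dose tested; inconclusive means flat activity from -30 to -70%, or unreliable curve fit; inactive means the rest.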

Molecular target: CAAX prenyl protease 2 (Homo sapiens) (UniProt Q9Y256)
Test: inhibition of Ras-converting CAAX endoprotease – biochemical, plate reader, dry powder samples, dose response (AID 588848)
Conditions: yeast membranes expressing human Rce1, fluorogenic peptide cleavage; series mostly up to 30 µM; activity change, negative = inhibition: at the top concentration

Chain of CAAX prenyl protease 2 (Homo sapiens) (Q9Y256 whole entry, looked up): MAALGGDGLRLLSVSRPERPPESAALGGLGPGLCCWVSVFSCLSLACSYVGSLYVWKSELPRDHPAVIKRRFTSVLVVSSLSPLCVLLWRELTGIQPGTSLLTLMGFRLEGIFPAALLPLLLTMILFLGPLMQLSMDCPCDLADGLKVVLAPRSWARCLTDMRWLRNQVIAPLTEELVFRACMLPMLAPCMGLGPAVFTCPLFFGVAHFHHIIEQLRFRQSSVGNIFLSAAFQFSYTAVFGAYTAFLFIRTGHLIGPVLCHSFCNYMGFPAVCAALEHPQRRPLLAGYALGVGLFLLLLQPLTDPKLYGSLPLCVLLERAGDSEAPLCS

| SMILES | activity change, negative = inhibition [%] |
| --- | --- |
| Cc1ccc(SCc2c(C(=O)N/N=C/c3ccccc3)nnn2-c2nonc2N)cc1 | 10.5 |
| CC(C)c1c(C(=O)N/N=C/c2cccc3ccccc23)nnn1-c1nonc1N | 8.17 |
| COc1ccc(-n2c(SCc3ccc([N+](=O)[O-])cc3)nnc2-c2ccc(C)cc2)cc1 | 7.73 |
| CCOc1cccc(-c2c(C(=O)N/N=C/c3cccs3)nnn2-c2nonc2N)c1 | 14 |
| Cc1cc(N2CCN(C(c3ccccc3)c3ccccc3)CC2)n2ncnc2n1 | -8.64 |
| Cc1ccc(NC(=O)CCc2ccc(S(=O)(=O)NC3CCCCC3)cc2)cc1 | 9.46 |
| CN(C(=O)COC(=O)c1cn(-c2ccccc2)nc1-c1ccccc1)C1CCS(=O)(=O)C1 (stereo not given) | -2.52 |
| Cc1cccc(-c2nnc(SCc3ccc(C#N)cc3)n2Cc2ccco2)c1 | 13.3 |
| CCCOc1ccc(-c2c(C(=O)N/N=C/c3cccs3)nnn2-c2nonc2N)cc1 | 16.2 |
| Nc1nonc1-n1nnc(C(=O)N/N=C/c2cccc(Cl)c2)c1CSc1ccc(Cl)cc1 | 18.1 |
